Test [1] can be described thus: yeast TOR pathway RPL19A-GFP modulators, primary screen, cell-based, S. cerevisiae, multiplex flow cytometry (AID 1862; in the data active = percent of DMSO control GFP below about 86%;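 note: lower values mimic rapamycin by blocking the RPL19A rise seen in DMSO cells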). The following applies: S. cerevisiae RPL19A-GFP strain, flow cytometry fluorescence, 3 h; at 10 µM; stronger effect = lower value.
Test [2] is described as follows: modulators of MEP2-GFP levels in yeast, primary screen, S. cerevisiae, multiplex flow cytometry (AID 1867;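 active = GFP response, as percent of the DMSO control, above the screen-wide mean plus 3 SD, about 139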;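 note: median GFP channel fluorescence of barcode-gated MEP2-GFP cells measured by flow cytometry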). The following applies: S. cerevisiae MEP2-GFP strain, 3 h, at 10 µM, stronger effect = higher value, 100% means same as DMSO wells.
The nature of test [3]: modulators of CIT2-GFP expression in yeast, primary screen, S. cerevisiae, GFP fusion, multiplex flow cytometry (AID 1870;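 active = percent response above a set limit, the screen-wide mean plus 3 SD, cut at about 130% in these data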;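 note: barcoded CIT2-GFP strain pooled with four other GFP strains with rapamycin as positive control; median GFP fluorescence per well over plate mean of DMSO wells so 100% = DMSO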). Particulars: 3 h, at 10 µM, stronger effect = higher value. On the technique in general: In flow cytometry, cells or beads pass a laser one at a time.
Test [4] is described as follows: modulators of LAP4-GFP expression in yeast, primary screen, S. cerevisiae, multiplex flow cytometry (AID 1873;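 active = GFP signal, as percent of the solvent control, above the screen mean plus 3 SD, about 149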). Particulars: 3 h, at 10 µM, stronger effect = higher value.
Test [5] can be described thus: modulators of AGP1-GFP expression in yeast TOR pathway, primary screen, cell-based, multiplex flow cytometry, S. cerevisiae (AID 1887;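 active = GFP signal above the screen-wide mean plus 3 SD, that is over about 124.5% of the solvent control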;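 note: AGP1-GFP fusion strain of S. cerevisiae within a five-strain barcoded multiplex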). Particulars: 3 h, at 10 µM, stronger effect = higher value.
Test [6] is described as follows: inhibitors of CD8+ T cell-vesicle binding, pilot screen, LFA-1/ICAM-1 modulator project, MLPCN validation set, flow cytometry (AID 2523;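 active = response below a set limit, under 55% cells CD8-positive and vesicle-bound, and CD8 cells' 90th-percentile brightness under 279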;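 for vesicle binding response: mean PE anti-B7-1 fluorescence of CD8+ cells relative to row control; 100% = QL9-loaded vesicles with DMSO vehicle in the same plate row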). Particulars: 2C mouse CD8+ T cells, at 7 µM, stronger effect = lower value; double positive events: measured here: CD8+/vesicle+ event percentage.
Test [7] concerns the target Integrin beta-1 (Homo sapiens) + Integrin alpha-4 (Homo sapiens) (UniProt P13612+P05556). In words: inhibition of HUTS-21 binding to VLA-4, pilot screen, VLA-4 allosteric modulator project, U937 cells, HUTS-21 mAb, flow cytometry, validation set (AID 2674;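 active = inhibition above 50%, about 3 SD of the validation set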;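 note: antibody binding induced by the VLA-4 ligand LDV present at three times its Kd; 0% = LDV ligand with antibody and no compound and 100% = antibody without LDV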). The following applies: HUTS-21 LIBS mAb binding, at 6.7 µM, stronger effect = higher value, binding induced by LDV ligand.
Test [8] can be described thus: superoxide lowering in aged yeast cells, pilot screen, validation compound set (AID 2706;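 active = superoxide response below 65% of plate, a cut near 3 SD across the whole screen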;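 note: yeast exposed to compound for one week at 30 degrees C before staining; 100% = mean of all compound wells on the same plate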). The following applies: S. cerevisiae aging, superoxide DHE fluorescence; at 10 µM; stronger effect = lower value.
Test [9] addresses Beta-adrenergic receptor kinase 1 (Homo sapiens) (UniProt P25098). In words: GRK2 binders displacing RNA aptamer, biochemical, validation, human GRK2, bead flow cytometry (AID 488806). The following applies: bead-bound GRK2, FAM-aptamer displacement, at 10 µM, stronger effect = higher value.
Test [10] addresses Beta-2 adrenergic receptor (Homo sapiens) (UniProt P07550). In words: beta2AR agonists driving receptor internalization, pilot screen, cell-based, FAP fluorogen, flow cytometry, validation set (AID 504459;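 active = percent response above 42, roughly 3 SD of non-fluorescent test compounds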;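 note: agonist-driven loss of surface beta2AR via internalization measured by FAP dye flow cytometry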). Particulars: Am2.2-beta2AR cells, FAP surface receptor flow cytometry; at 10 µM; stronger effect = higher value.
The target in test [11] is AP-2 complex subunit beta (Homo sapiens) (UniProt P63010). Nature of the test: inhibitors of arrestin peptide binding to AP2, pilot screen, biochemical, validation set, GST-AP2 beads, flow cytometry (AID 504541;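 active = inhibition above 54%, about 3 SD of non-fluorescent compounds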;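 note: AP2 carries R879A mutation and is captured from E. coli lysate; bead-bound FITC arrestin peptide fluorescence measuring arrestin peptide binding to AP2; 0% = DMSO wells and 100% = excess unlabeled arrestin peptide control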). The following applies: FITC arrestin peptide, at 10 µM, stronger effect = higher value, AP2 beta2 appendage fragment, R879A mutant.
Test [12] is described as follows: yeast V-ATPase proton transport modulators, S. cerevisiae, pHLuorin, HTS validation (AID 504600; in the data active = response above about 15%;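 note: plate controls were DMSO for no effect and reference compound for full effect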). The following applies: S. cerevisiae pHLuorin cytosolic pH, at 10 µM, stronger effect = higher value.
The test system of test [13] is anti-desmoglein-3 scFv antibody binding to human DSG3. In words: inhibitors of anti-DSG3 scFv binding to DSG3, pilot screen, biochemical, validation compound set, bead-based, flow cytometry (AID 588368;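 active = binding below the plate cutoff, the plate median minus 3 SD, with a reading above zero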;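 note: signal is the median channel fluorescence of bead-bound GFP antibody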). Particulars: Protein G beads, DSG3-Fc, scFv-GFP binding, at 10 µM, stronger effect = lower value.
The nature of test [14]: inhibitors of fungal efflux pumps CDR1, CDR2, MDR1, pilot screen, validation compound set, multiplex, phenotypic (AID 588506;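 active = efflux inhibition above 0.42, the validation set average plus 4 SD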;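 note: Nile Red retained in cells so higher fluorescence means more efflux inhibition; 0 = negative control wells and 1 = enniatin B 25 µM full block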). The following applies: S. cerevisiae pump-expressing triplex, Nile Red efflux flow cytometry; at 10 µM; stronger effect = higher value; the pumps come from Candida albicans.
Test [15] concerns the target ATP-binding cassette sub-family B member 6 (Homo sapiens) (UniProt Q9NP58). Nature of the test: ABCB6 transporter inhibitors, pilot screen, K562-ABCB6 cells, flow cytometry, validation set (AID 588550;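 active = inhibition above the screen-wide mean plus 3 SD, about 51%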;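 note: 0% = DMSO wells and 100% = benzethonium chloride 70 µM positive control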). The following applies: K562-ABCB6 porphyrin accumulation, 1 h, at 10 µM, stronger effect = higher value.
Test [16] can be described thus: promoters of myeloid differentiation in arrested cells, primary screen, cell-based, GFP/MAC1 double positive, flow cytometry, validation set (AID 588685;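 active = differentiation response of at least 50%, scaled between solvent and reference control, from cells with both markers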;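 note: compound exposure lasts four days before antibody staining and flow analysis; 0% = DMSO wells and 100% = 5 µM fulvestrant positive control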). The following applies: ER-HoxA9 marrow cells, stronger effect = higher value, normalized: vehicle 0, fulvestrant 100.

The inhibition is the relative decrease from the control value, in per cent.

Inconclusive results are not listed. The source made the active and inactive calls.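 Rule for the calls, unless noted: active = aptamer binding inhibition above 30%, about 3 SD of noise from non-fluorescent compounds; inactive = inhibition at or below 30%.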

Chain of ATP-binding cassette sub-family B member 6 (Homo sapiens) (Q9NP58 whole entry, looked up): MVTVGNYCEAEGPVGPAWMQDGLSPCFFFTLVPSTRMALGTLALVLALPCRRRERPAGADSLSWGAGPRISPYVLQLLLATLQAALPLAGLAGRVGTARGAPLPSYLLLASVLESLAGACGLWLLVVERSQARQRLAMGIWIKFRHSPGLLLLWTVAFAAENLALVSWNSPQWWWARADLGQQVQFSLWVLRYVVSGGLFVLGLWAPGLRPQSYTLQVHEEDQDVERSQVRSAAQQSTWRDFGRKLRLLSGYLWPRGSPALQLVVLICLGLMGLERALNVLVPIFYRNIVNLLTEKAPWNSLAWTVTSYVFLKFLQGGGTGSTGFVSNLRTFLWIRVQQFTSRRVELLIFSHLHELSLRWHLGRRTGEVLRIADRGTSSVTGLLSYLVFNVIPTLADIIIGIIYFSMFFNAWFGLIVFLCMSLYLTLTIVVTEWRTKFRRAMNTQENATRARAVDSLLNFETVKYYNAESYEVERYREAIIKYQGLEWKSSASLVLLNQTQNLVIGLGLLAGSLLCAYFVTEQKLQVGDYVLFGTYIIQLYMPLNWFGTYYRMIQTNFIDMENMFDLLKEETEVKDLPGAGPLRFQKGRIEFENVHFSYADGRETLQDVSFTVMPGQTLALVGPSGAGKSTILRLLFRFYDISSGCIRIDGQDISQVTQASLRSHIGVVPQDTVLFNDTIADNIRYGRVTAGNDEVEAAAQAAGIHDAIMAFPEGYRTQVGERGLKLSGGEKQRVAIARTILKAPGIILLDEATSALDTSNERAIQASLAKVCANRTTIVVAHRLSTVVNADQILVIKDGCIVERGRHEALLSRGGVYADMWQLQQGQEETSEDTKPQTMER
Chain of AP-2 complex subunit beta (Homo sapiens) (P63010 whole entry, looked up, the tested form may be a part, one chain of several): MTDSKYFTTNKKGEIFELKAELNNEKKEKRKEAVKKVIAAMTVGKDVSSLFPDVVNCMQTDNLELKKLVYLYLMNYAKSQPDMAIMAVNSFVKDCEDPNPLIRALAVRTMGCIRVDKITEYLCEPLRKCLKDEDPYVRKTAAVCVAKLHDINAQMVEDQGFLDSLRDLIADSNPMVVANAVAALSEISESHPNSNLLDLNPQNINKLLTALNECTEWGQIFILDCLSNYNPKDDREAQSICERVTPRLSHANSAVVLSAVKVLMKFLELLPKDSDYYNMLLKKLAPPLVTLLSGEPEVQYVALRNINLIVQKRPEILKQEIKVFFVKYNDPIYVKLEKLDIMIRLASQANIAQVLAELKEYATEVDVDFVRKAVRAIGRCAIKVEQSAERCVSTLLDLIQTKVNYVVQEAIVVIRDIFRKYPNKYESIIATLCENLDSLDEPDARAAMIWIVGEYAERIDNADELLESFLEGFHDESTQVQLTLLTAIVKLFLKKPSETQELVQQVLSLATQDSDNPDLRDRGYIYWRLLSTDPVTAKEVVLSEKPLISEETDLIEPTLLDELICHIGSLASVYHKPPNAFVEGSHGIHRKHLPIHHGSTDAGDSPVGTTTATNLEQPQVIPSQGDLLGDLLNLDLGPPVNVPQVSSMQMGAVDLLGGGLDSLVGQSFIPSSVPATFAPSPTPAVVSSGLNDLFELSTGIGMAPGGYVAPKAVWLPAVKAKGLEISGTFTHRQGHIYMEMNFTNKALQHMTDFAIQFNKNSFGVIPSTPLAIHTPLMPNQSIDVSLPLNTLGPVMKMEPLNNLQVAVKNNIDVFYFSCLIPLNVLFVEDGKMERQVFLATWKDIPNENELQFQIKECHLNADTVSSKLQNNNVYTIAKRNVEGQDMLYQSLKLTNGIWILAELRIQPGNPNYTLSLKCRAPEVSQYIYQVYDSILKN
Chain of Integrin beta-1 (Homo sapiens) + Integrin alpha-4 (Homo sapiens) (P05556 whole entry, looked up): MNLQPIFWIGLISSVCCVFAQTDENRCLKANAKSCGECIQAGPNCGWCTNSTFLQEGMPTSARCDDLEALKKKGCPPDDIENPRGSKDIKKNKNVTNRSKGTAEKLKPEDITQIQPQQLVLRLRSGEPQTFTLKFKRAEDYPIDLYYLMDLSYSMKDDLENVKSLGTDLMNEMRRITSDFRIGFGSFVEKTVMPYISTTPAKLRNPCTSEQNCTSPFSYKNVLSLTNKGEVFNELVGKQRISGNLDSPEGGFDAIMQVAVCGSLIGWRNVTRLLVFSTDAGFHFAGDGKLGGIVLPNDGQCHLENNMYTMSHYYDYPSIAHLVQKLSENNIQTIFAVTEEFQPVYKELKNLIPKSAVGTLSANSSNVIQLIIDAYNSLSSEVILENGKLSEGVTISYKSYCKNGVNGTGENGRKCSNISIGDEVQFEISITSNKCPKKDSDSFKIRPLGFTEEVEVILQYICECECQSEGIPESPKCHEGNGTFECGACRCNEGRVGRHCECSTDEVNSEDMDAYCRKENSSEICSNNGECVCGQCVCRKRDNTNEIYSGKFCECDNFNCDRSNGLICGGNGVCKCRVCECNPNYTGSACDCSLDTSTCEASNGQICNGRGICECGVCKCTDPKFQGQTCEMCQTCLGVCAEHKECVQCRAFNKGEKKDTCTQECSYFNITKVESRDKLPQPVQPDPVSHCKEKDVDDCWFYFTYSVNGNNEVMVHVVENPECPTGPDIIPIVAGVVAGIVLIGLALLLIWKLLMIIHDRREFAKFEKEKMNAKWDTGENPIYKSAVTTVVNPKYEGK
Chain of Integrin beta-1 (Homo sapiens) + Integrin alpha-4 (Homo sapiens) (P13612 whole entry, looked up): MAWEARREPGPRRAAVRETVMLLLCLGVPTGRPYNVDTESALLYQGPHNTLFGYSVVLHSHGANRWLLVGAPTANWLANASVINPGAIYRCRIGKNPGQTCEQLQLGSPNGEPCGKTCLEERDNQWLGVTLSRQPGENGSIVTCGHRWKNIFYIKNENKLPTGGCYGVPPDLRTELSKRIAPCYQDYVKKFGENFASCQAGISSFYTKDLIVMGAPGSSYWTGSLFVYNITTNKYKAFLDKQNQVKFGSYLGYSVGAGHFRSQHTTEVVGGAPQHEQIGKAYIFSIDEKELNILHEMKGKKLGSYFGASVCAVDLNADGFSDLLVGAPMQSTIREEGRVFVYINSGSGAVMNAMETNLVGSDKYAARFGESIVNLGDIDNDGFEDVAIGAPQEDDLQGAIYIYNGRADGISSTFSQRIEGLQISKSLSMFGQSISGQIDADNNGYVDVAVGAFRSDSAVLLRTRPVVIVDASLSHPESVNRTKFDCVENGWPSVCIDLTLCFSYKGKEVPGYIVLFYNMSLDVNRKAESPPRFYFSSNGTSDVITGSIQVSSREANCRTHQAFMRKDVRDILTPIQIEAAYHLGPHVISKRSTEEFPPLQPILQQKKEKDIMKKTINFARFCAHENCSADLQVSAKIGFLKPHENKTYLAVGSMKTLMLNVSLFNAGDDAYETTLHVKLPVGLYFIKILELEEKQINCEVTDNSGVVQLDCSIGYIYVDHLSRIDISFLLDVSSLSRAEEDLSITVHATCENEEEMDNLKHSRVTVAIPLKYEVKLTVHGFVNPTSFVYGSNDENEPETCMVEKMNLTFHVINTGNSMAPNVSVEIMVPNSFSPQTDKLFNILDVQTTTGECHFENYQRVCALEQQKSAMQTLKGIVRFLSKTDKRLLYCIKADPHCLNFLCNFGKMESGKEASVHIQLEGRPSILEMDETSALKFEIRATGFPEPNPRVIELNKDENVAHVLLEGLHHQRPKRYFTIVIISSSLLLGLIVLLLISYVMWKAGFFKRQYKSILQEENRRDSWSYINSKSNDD
Chain of Beta-adrenergic receptor kinase 1 (Homo sapiens) (P25098 whole entry, looked up): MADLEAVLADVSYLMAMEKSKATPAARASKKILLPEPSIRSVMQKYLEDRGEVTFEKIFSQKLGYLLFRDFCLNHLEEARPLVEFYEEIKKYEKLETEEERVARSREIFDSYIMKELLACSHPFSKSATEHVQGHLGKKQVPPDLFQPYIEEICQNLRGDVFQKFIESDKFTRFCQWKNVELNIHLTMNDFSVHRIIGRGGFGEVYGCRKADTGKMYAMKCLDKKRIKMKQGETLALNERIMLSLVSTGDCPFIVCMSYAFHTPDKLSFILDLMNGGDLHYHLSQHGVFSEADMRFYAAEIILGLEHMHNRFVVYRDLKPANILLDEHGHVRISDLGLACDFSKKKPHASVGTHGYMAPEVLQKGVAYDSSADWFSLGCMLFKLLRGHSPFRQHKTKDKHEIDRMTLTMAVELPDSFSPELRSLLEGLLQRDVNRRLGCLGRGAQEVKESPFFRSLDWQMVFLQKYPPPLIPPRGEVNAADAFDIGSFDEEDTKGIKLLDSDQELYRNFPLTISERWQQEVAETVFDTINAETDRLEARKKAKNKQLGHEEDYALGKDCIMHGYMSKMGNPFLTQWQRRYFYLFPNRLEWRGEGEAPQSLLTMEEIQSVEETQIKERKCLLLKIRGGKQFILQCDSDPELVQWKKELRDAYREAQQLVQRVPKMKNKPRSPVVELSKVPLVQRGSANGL
Chain of Beta-2 adrenergic receptor (Homo sapiens) (P07550 whole entry, looked up): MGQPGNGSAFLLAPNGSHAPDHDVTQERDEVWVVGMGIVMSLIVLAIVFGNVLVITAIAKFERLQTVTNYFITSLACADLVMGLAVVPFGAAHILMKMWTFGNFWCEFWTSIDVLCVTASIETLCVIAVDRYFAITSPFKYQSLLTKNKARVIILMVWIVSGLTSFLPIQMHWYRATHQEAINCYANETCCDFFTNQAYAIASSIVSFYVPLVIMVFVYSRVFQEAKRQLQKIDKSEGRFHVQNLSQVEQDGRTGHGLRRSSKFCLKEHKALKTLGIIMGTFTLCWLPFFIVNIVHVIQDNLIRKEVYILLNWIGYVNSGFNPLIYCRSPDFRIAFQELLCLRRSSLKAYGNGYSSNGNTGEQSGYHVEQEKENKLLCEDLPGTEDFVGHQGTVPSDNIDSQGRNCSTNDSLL

On to `COc1ccc(N2C(=O)[C@@H]3[C@H](C2=O)[C@H]2c4ccccc4C=CN2[C@@H]3C(C)=O)cc1`, for which the percent of DMSO control GFP in test [1] is 101% (inactive). For the same compound, the GFP response vs DMSO in test [2] is 104% (inactive); in test [4], 112% (inactive). Also, in test [3], the percent response of DMSO control was 96.5% (inactive). The GFP response, % of DMSO in test [5] was 96.8% (inactive). Further, in test [6], the double positive events was determined as 64.6%. In test [6], the vesicle binding response was 176% (inactive). Besides, the results for the inhibition in test [7], in test [11] and in test [15] were -27.9% (inactive), -12.3% (inactive) and -6% (inactive), respectively. For the same compound, in test [8], the superoxide response (% of plate) is 98.7% (inactive). Also, the aptamer binding inhibition in test [9] was 2% (inactive). For the same compound, the response in test [10] is -19.3% (inactive); in [12] it was -3.65% (inactive). Further, in [13], the binding (% of control) was 107% (inactive). In addition, the efflux inhibition (fraction of control) in test [14] was -0.26 (inactive). The differentiation response in test [16] is -3.11% (inactive).

Take `C[C@@H]1C[C@H](Nc2ccccc2)c2ccccc2N1C(=O)c1cccnc1`: the percent of DMSO control GFP in [1] is 103% (inactive). For the same compound, the results for the GFP response vs DMSO in test [2] and in [4] were 103% (inactive) and 98.2% (inactive), respectively. Moreover, in [3], the percent response of DMSO control is 103% (inactive). In addition, the GFP response, % of DMSO in test [5] was 101% (inactive). Also, in [6], the double positive events was 59.5%. Also, in [6], the vesicle binding response was 188% (inactive). In addition, the inhibition in [7] is 3.67% (inactive); in test [11], 19.6% (inactive); in [15] it was 0% (inactive). Further, the superoxide response (% of plate) in test [8] is 95.6% (inactive). For the same compound, the aptamer binding inhibition in test [9] was 4% (inactive). The response in [10] is 2.27% (inactive); in test [12], -5.05% (inactive). Moreover, the binding (% of control) in test [13] was 102% (inactive). For the same compound, the efflux inhibition (fraction of control) in [14] was 0.05 (inactive). For the same compound, the differentiation response in test [16] is 29.6% (inactive).

On to `COc1cccc2c(O)cc(=O)n(C)c12`, for which, in [1], the percent of DMSO control GFP was 96.9% (inactive). Besides, the GFP response vs DMSO in test [2] is 111% (inactive); in test [4], 116% (inactive). For the same compound, in [3], the percent response of DMSO control was 96.7% (inactive). The GFP response, % of DMSO in test [5] was 100% (inactive). The compound further had a double positive events in [6] of 61.5%. In addition, the vesicle binding response in test [6] is 169% (inactive). The results for the inhibition in [7], in test [11] and in test [15] were 3.67% (inactive), 25% (inactive) and 4% (inactive), respectively. Also, the superoxide response (% of plate) in [8] is 98.4% (inactive). Also, the aptamer binding inhibition in test [9] is -1% (inactive). Besides, the response in test [10] was 5.82% (inactive); in test [12], -5.16% (inactive). Besides, the binding (% of control) in test [13] is 101% (inactive). In addition, the efflux inhibition (fraction of control) in test [14] was -0.17 (inactive). Also, the differentiation response in [16] was -21.6% (inactive).

On to `O=C(/C=C/c1ccc2c(c1)OCCCO2)c1ccc2ccccc2c1O`, for which the percent of DMSO control GFP in test [1] is 97.3% (inactive). The GFP response vs DMSO is 102% (inactive) in test [2] and 112% (inactive) in test [4]. The percent response of DMSO control in test [3] was 99.6% (inactive). In addition, in test [5], the GFP response, % of DMSO was 109% (inactive). The double positive events in test [6] was 59.6%. Moreover, the vesicle binding response in test [6] was 215% (inactive). Further, the inhibition in test [7] is -76.9% (inactive); in [11], -2.45% (inactive); in [15] it was 6% (inactive). In addition, the superoxide response (% of plate) in test [8] was 102% (inactive). For the same compound, the aptamer binding inhibition in test [9] is 8% (inactive). For the same compound, the response in [10] is -12.2% (inactive); in test [12], 2.01% (inactive). Further, in [13], the binding (% of control) was 98.5% (inactive). Further, the efflux inhibition (fraction of control) in test [14] is 0.04 (inactive). Also, the differentiation response in test [16] is -7.94% (inactive).

These data come from PubChem BioAssay.
